Assay results published in PubChem BioAssay (NCATS).
Inconclusive results are not listed. Active and inactive are the calls of the source. Calls come from the whole dose curve; as a rule, active = well fitted curve in the direction sought with a large enough effect in the signal ratio, with a control signal flat; inconclusive = small, poorly fitted or top-dose-only effect, or a change in a side signal; inactive = no such curve, though single readings can be large or run the other way; the % refers to the signal ratio.

What follows are compounds tested against Glucocorticoid receptor (Homo sapiens) (UniProt P04150) (assay: qHTS assay for small molecule agonists of glucocorticoid receptor signaling (AID 588532)). Details: HeLa MMTV-bla, beta-lactamase ratio, agonist, 18 h; activation: stronger effect = higher value, percent of dexamethasone control, DMSO zero.
Sequence of Glucocorticoid receptor (Homo sapiens) (P04150 whole entry, looked up): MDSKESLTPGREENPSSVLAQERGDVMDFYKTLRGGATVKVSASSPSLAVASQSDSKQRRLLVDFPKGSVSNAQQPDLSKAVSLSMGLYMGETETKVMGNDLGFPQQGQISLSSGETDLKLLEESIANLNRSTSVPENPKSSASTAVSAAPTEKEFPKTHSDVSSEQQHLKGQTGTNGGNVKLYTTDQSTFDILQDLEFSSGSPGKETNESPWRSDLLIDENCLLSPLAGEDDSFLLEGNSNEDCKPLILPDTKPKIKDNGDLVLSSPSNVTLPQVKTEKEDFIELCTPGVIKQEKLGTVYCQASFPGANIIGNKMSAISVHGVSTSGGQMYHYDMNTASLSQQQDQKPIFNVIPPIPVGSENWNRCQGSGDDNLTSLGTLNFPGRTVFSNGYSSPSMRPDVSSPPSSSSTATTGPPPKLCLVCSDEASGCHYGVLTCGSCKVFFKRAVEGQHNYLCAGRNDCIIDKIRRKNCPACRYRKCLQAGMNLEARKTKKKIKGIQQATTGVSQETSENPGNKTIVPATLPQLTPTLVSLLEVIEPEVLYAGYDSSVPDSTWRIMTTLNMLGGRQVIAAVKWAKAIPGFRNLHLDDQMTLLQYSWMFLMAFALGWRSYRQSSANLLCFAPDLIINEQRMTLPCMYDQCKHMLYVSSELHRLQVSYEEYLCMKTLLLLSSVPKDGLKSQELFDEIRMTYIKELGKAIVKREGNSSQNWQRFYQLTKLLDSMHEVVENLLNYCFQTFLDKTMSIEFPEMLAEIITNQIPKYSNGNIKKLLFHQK
Source text: NIH Chemical Genomics Center [NCGC] U.S. Environmental Protection Agency [EPA] National Institutes of Environmental Health Sciences [NIEHS] National Toxicology Program [NTP] NCGC Assay Overview The Glucocorticoid receptor (GR), a nuclear receptor subfamily member and its natural ligands includes […] etc. The GR is a validated drug target for inflammation. GR ligands such as dexamethasone are clinically available as anti-inflammatory drugs. Glucocorticoids implicate role in carbohydrate, protein and lipid metabolisms and programmed cell death. They are also a component of many chemotherapy regimens for the treatment of leukemias, lymphomas, and myelomas because of their role in the induction of apoptosis.
NCGC Assay Protocol Summary Using a beta-lactamase reporter-gene under control of glucocorticoid response element (GRE), a cell-based assay [CellSensor MMTV-bla HeLa cell line assay developed by Invitrogen] was used to measure GR ligands signaling. CellSensor MMTV-bla HeLa cells were used with assay medium containing 1% charcoal/dextran treated FBS, 0.1 mM NEAA, 1 mM sodium pyruvate and 25mM HEPES. The assay was performed in clear bottom black Greiner 1536-well plates. Dexamethasone and Mifepristine were used in the screen as agonist and antagonist positive controls respectively. Library compounds were measured for their ability to stimulate the reporter gene activity. Compounds were screened in a titration series in 1536-well format. The fluorescence intensity (405 nm excitation, 460/530 nm emission) was measured using an EnVision plate reader. Data was normalized relative to Dexamethasone control (0.1 uM, 100%), and DMSO only wells (basal, 0%). Concentration-response titration points for each compound were fitted to the Hill equation yielding concentrations of half-maximal stimulation (EC50) and maximal response (efficacy) values. qHTS protocol for GR beta-lactamase assay in agonist mode [Step] [Parameter] [Value] [Description] 1. Reagent; 6 uL; 1500 cells/well 2. Incubation; 37 C for 3-5 hrs 3. Compounds; 23 nL; 0.59 nM to 92 uM 4. Controls (Dexamethasone); 23 nL, - One column with dose response, start 4.6uM, 1:3 dilutions in duplicates - Final concentrations of 0.1 uM and 2 nM in two columns 5. Incubation; 37 C for 18 hrs 6. Detection reagent; 1 uL of CCF4-dye 7. Incubation; RT for 2 hrs 8. Detection; Fluorescence; Envision plate reader
In the case of COP(=S)(OC)Oc1c(Cl)cc(C)cc1Cl, the activation is reported as 2.7% (inactive).
NS(=O)(=O)C(F)(F)C(F)(F)C(F)(F)C(F)(F)C(F)(F)C(F)(F)C(F)(F)C(F)(F)F was tested, and the activation was -2.51% (inactive).
With CCS(=O)(=O)c1cccnc1S(=O)(=O)NC(=O)Nc1nc(OC)cc(OC)n1 the activation was -0.845% (inactive).
[Ga]#[As] was tested, and the activation was 4.24% (inactive).
CNC(=O)O/N=C(\C)SC was tested, and the activation was -2.31% (inactive).
In the case of CC(C)N(C(=O)CCl)c1ccccc1, the activation is reported as -11.4% (inactive).
In the case of O=C1C(Cl)=C(Cl)C(=O)c2ccccc21, the activation is reported as -5.64% (inactive).
For Cc1ccccc1C(=O)Nc1cccc(OC(C)C)c1, the activation was 2.19% (inactive).
With CC(C)C1(C)N=C(c2nc3ccccc3cc2C(=O)O)NC1=O (stereo not given) the activation was 2.3% (inactive).
CCCCCCCCCCCCN(C)C was tested, and the activation was -15.1% (inactive).
With O=[N+]([O-])c1ccc(Oc2ccc(Cl)cc2Cl)cc1 the activation was -3.5% (inactive).
In the case of CC(C)=CC1C(C(=O)OCc2coc(Cc3ccccc3)c2)C1(C)C (stereo not given), the activation is reported as 2.93% (inactive).
In the case of CC(C)(C)C(=O)[C@H](Oc1ccc(Cl)cc1)n1cncn1, the activation is reported as -0.211% (inactive).
For O=P(O)(O)CN(CP(=O)(O)O)CP(=O)(O)O, the activation was 4.25% (inactive).
CCOP(=S)(NC(C)C)Oc1ccccc1C(=O)OC(C)C (stereo not given) was tested, and the activation was -0.106% (inactive).
For COC(=O)c1sccc1S(=O)(=O)NC(=O)Nc1nc(C)nc(OC)n1, the activation was -2.71% (inactive).
For CCSC(=O)N(CC)C1CCCCC1, the activation was -1.4% (inactive).
In the case of COc1cc(OC)nc(NC(=O)NS(=O)(=O)c2ncccc2C(F)(F)F)n1, the activation is reported as -18.1% (inactive).
For O=C(O)COc1ccc(Cl)cc1, the activation was -1.72% (inactive).
COC(=O)c1ccccc1CS(=O)(=O)NC(=O)Nc1nc(OC)cc(OC)n1 was tested, and the activation was -0.772% (inactive).
In the case of CC(C)=CC1[C@H](C(=O)OCc2cccc(Oc3ccccc3)c2)C1(C)C (stereo not given in full), the activation is reported as 1.86% (inactive).
With CCOP(=S)(OCC)SCn1nnc2ccccc2c1=O the activation was 9.79% (inactive).
With C=CC(=O)OCC(CC)(COC(=O)C=C)COC(=O)C=C the activation was -13.7% (inactive).
In the case of S=C(S)NCCNC(=S)S, the activation is reported as -2.17% (inactive).
With CCOS(=O)(=O)OCC the activation was -9.13% (inactive).
For CCOP(=S)(OCC)SCSP(=S)(OCC)OCC, the activation was -1.05% (inactive).
With C/C(=N\C(N)=O)N(C)Cc1ccc(Cl)nc1 the activation was -1.3% (inactive).
For C#CCN1C(=O)COc2cc(F)c(N3C(=O)C4=C(CCCC4)C3=O)cc21, the activation was -6.94% (inactive).
For CCSC(C)CC1CC(=O)C(/C(CC)=N/OC/C=C/Cl)=C(O)C1 (stereo not given), the activation was -3.59% (inactive).
For O=C1c2ccccc2C(=O)C1C(=O)C(c1ccccc1)c1ccc(Cl)cc1 (stereo not given), the activation was -5.26% (inactive).
With S=C([S-])NCCNC(=S)[S-].S=C([S-])NCCNC(=S)[S-].[Mn+2].[Zn+2] the activation was 13.6% (inactive).
In the case of CCCCN(CC)c1c([N+](=O)[O-])cc(C(F)(F)F)cc1[N+](=O)[O-], the activation is reported as -5.8% (inactive).
For ClCc1ccccc1Cl, the activation was -3.29% (inactive).
In the case of CCC(C)(C)c1cc(-n2nc3ccccc3n2)c(O)c(C(C)(C)CC)c1, the activation is reported as 2.15% (inactive).
O=C(NC(=O)c1c(F)cccc1F)Nc1cc(Cl)c(OC(F)(F)C(F)F)c(Cl)c1 was tested, and the activation was 12.6% (inactive).
CCOP(=S)(OCC)SCC(=O)NC(C)C was tested, and the activation was 3% (inactive).
For CCCCCCCCCCCC#N, the activation was -5.17% (inactive).
C1=Cc2cccc3cccc1c23 was tested, and the activation was -9.46% (inactive).
In the case of CNC(=O)O/N=C/C(C)(C)S(C)(=O)=O, the activation is reported as 9.32% (inactive).
For [CH3][Hg][Cl], the activation was -4.13% (inactive).
